Assay results as given in PubChem BioAssay AID504845 (National Center for Advancing Translational Sciences (NCATS), 2011).
Screen size: about 390,000 compounds; about 150 (0.038%) were called active. Inconclusive results (about 3%) are left out. Calls come from the whole dose curve; as a rule, active = well fitted inhibition curve with a large enough effect; inconclusive = small, poorly fitted or top-dose-only effect; inactive = no such curve, though single readings can be large or run the other way. Many of the other results were omitted from the sample, so actives are more common in it than they were.

The compounds below were run against Regulator of G-protein signaling 4 (Homo sapiens) (UniProt P49798) (assay: Inhibitors of Regulator of G Protein Signaling (RGS) 4: qHTS). Settings: Transcreener GDP fluorescence polarization, RGS4-accelerated GTP hydrolysis; series mostly up to 114 µM; activity change, negative = inhibition: at the top concentration.
In short: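 MLSMR compounds (23 nl, pin-transferred) preincubated 10 min at room temperature with a 500nM (2x) first reagent, then RGS4 at 900nM (2x) plus Transcreener GDP mix added; fluorescence polarization (620/688 nm) read before and after 90 min at 30 °C.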
% is set by controls: 0 for no effect and ±100 for the full control effect.
Note: nearly all actives have a fitted effect of over 75% in size.

Sequence of Regulator of G-protein signaling 4 (Homo sapiens) (P49798 whole entry, looked up): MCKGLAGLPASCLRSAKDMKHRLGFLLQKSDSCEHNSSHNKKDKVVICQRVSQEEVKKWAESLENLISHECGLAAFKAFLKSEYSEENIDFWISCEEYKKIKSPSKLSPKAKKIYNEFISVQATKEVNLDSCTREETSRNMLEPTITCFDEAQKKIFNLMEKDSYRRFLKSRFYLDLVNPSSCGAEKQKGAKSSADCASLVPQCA

Activity change, negative = inhibition, inactive:
Cc1cc(OC(C)C(=O)Nc2sc3c(c2C(N)=O)CCCC3)ccc1Cl (configuration not stated) -10.8%
CC(C)[C@H]1CC[C@@H](C)C[C@H]1O -127% [at 56.9 µM]
Cc1csc(-c2nc3ccccc3n2C)n1 -622% [at 56.9 µM, above what the read-out allows, likely interference]
OCCNc1ncnc2oc(-c3ccco3)c(-c3ccco3)c12 -28.3%
CCCN1CCC(=O)N(C(CSc2ccc(OC)cc2)Cc2ccccc2)CC1 (configuration not stated) -16.1%
CC(N)(C(=O)O)c1ccc(-c2nn[nH]n2)cc1 (configuration not stated) 10% [at 56.9 µM]
COc1cccc(CN2CCc3nc(SCC(=O)Nc4ccccc4)[nH]c(=O)c3C2)c1 33.7%
Cc1nn(C(C)C(=O)Nc2ccc(C(C)C)cc2)c(=O)c2c1sc1ccccc12 (configuration not stated) -6.31%
O=C1CC(c2ccccc2)CC2=C1C(c1ccco1)n1nc(C(F)(F)F)nc1N2 (configuration not stated) 12.1%
Cn1c(=O)c2c(nc(SCC(=O)Nc3ccc(F)cc3)n2Cc2ccccc2)n(C)c1=O -15.8%
O=C1C[C@@H](c2ccc3ccccc3c2)N1S(=O)(=O)c1ccccc1[N+](=O)[O-] 3.68%
Cc1cc2c(cc3c(SCc4cccc(Cl)c4)nnc(C)n32)o1 4.36%
COc1ccc(NC(=O)c2ccc3nc(C(C)C)oc3c2)cc1OC -2.42%
CC(C)(C)c1ccc(C(=O)N2CCC(c3nc(-c4ccc(S(=O)(=O)N5CCCC5)cc4)no3)CC2)cc1 7.58%
CCN(C(=O)Cn1c(=O)nc(-c2ccccc2)c2cc(Cl)ccc21)c1cccc(C)c1 -11.5%
CSc1ccccc1N1CCN(CCCCCC(=O)NC2CCCc3ccccc32)CC1 (configuration not stated) 17.9% [at 56.9 µM]
Cc1ccc(CCNC(=O)C2CCN(c3nnc(-n4cccc4CNc4ccc(C)cc4)s3)CC2)cc1 29.4%
Cc1c(-c2nc(-c3ccc4c(c3)OCO4)no2)nnn1-c1ccc(Br)cc1F -24.4%
O=S(=O)(c1cccc(C(F)(F)F)c1)N1CCN(c2nc(-c3cccs3)nc3ccccc23)CC1 -10.2%
O=C(Nc1c(C(=O)N2CCN(c3ccc(F)cc3)CC2)oc2ccccc12)c1ccco1 12.6%
CCN(CC)CCNC(=O)c1cc2c(=O)oc3ccc(C)cc3c2s1 -2.06%
Cc1ccc(-c2cn3c(n2)sc2cc(C(=O)NCCCc4ccccc4)ccc23)cc1 17.8%
CCOC(=O)c1cccc(NC(=O)C(Cc2ccccc2)NS(=O)(=O)c2cccc3nsnc23)c1 (configuration not stated) -4.55%
Cc1cccc(-c2cc(=O)c3cc(C)ccc3o2)c1 -644% [at 56.9 µM, above what the read-out allows, likely interference]
O=[N+]([O-])c1ccc(S(=O)(=O)N2CCN(c3nc(-c4ccccc4)nc4ccccc34)CC2)cc1 9.46%
COc1ccc(OC)c(NC(=O)CSC2=Nc3ccccc3C3=NC(CC(=O)NCCc4ccccc4)C(=O)N23)c1 (configuration not stated) 16.3%
Cc1ccccc1C(=O)N(Cc1ccc(N(C)C)cc1)CC1CCCO1 (configuration not stated) 8.38%
CC(C)Sc1oc(-c2cccs2)nc1S(=O)(=O)c1ccc(Cl)cc1 -16.4%
O=C(CSc1nccn1-c1ccc(F)cc1)Nc1cccc2ccccc12 -5.41%
Cn1c(=O)c2c(n3c4ccccc4nc13)NC(=O)CC2c1cccc(Cl)c1 (configuration not stated) -17.3%
Cc1cccc(NC(=O)CN(c2ccc(C(C)C)cc2)S(=O)(=O)c2c(C)nn(C)c2C)c1C 5.91%
OC[C@@H]1O[C@H](n2cnc3c(SCc4ccccc4)ncnc32)[C@H](O)[C@H]1O -4.78%
O=S(=O)(Nc1cccc2cccnc12)c1cccc2cccnc12 9.93%
C#CCCCCCCCCCCCCCCCC(=O)O -583% [at 56.9 µM, above what the read-out allows, likely interference]
CCN(CC)c1nc(C#N)nc(OC)n1 23.2%
CC(C)S(=O)(=O)c1oc(-c2ccc(F)cc2)nc1S(=O)(=O)c1ccc(F)cc1 -17.3%
COCCNC(=O)c1cc(-c2cccc(Cl)c2)on1 -16%
Cc1cc2oc(C(=O)N(Cc3ccc(Cl)cc3)Cc3ccco3)c(C)c2cc1Cl 30%
CCOc1ccc(Nc2c(S(=O)(=O)c3ccccc3)cnc3ccccc23)cc1 21.6%
O=C(Nc1cc(C(F)(F)F)ccc1Cl)c1ccc2c(c1)CCN2S(=O)(=O)c1ccccc1 0.535%
COc1ccc(CNC(=O)Cn2nnc(-c3ccccc3F)n2)cc1 -28.6%
COc1cc(OC)cc(C(=O)Nc2ccc3nc(Nc4cccc(C(F)(F)F)c4)cc(C)c3c2)c1 -2.35%
CC(C)NC[C@H](O)c1ccc2ccccc2c1 -510% [at 56.9 µM, above what the read-out allows, likely interference]
CCOC(=O)c1ccc(NC(=O)Cn2c(=O)n(-c3ccc(C)cc3)c(=O)c3c2cnn3C)cc1 2.84%
CC(=O)c1cccc(NC(=O)CSc2nc3c(c(=O)[nH]2)CCC3)c1 16.8%
CCCN1CCN(CCCNC(=O)c2ccc3nc(Cc4ccccc4)oc3c2)CC1 18.4%
COc1ccc(OC)c(-n2nnc(-c3nc(-c4cc(OC)c(OC)c(OC)c4)no3)c2C)c1 -26.9%
CSc1nc(Nc2ccc(F)cc2)cc(-c2ccccc2)n1 5.75%
COc1ccc(C)cc1NC(=O)CCc1c(C)nn(-c2ccc(N3CCOCC3)nn2)c1C -16%
CCc1ccc(NC(=O)CSc2nc3c([nH]c4ccccc43)c(=O)n2-c2cccc(OC)c2)cc1 0.52%
CCCSc1ncc(Cl)c(C(=O)Nc2sc3c(c2C(=O)NCCOC)CCCC3)n1 20.4%
COC(=O)c1ccccc1NC(=O)Cn1c(=O)n(-c2cccc(C(F)(F)F)c2)c(=O)c2c(C)c(C)sc21 21.6%
CCN(CC)CCNC(=O)CN1N=C(c2ccc(OC)cc2)CCC1=O -1.33%
COc1ccc(CN(Cc2ccccc2)C(=O)c2ccc(O)cc2)cc1COc1ccc(NC(C)=O)cc1 17.2%
Cc1cccc(CCNC(=O)c2ccc3c(c2)nc2n3CCC(C)C2)c1 (configuration not stated) -14.1%
COc1ccc(C2Nc3ccc(NC(=O)COC(C)=O)cc3C(=O)N2Cc2ccccc2)cc1COc1ccc(NC(C)=O)cc1 (configuration not stated) 0.54%
O=C(NCCc1ccccc1)c1ccc2c(c1)N(Cc1ccc(F)cc1)C(=O)c1ccccc1S2(=O)=O -0.894%
COc1ccccc1CNC(=O)Cn1nc(C)c2nn(-c3ccc(Cl)cc3)c(C)c2c1=O 18.3%
O=C(c1cccc(Br)c1)N1CCN(Cc2cc(=O)n3nc(-c4ccccc4)sc3n2)CC1 3.64%
O=C(CSCc1cnn(-c2ccccc2)c1-n1cccc1)NCc1ccccc1Br -25%
Cc1ccc(Cn2c(C)c3cnn(CC(=O)NCc4ccccc4)c(=O)c3c2C)cc1 -1.73%
C/C=C1\C2C=C(C)CC1(N)c1ccc(=O)[nH]c1C2 (configuration not stated) 320% [at 56.9 µM]
